Results taken from PubChem BioAssay (NCATS).
Results filed as inconclusive are left out. Active and inactive are the calls of the source. Calls come from the whole dose curve; as a rule, active = well fitted inhibition curve with a large enough effect; inconclusive = small, poorly fitted or top-dose-only effect; inactive = flat fitted curve, though single readings scatter.

Assays:
KB-3-1 = experiment: Cytotoxic Profiling of Annotated Libraries Using Quantitative High-Throughput Screening (AID 1296008); conditions: Five cell lines viability, CellTiter-Glo ATP luminescence, 48-72 h; max response: stronger effect = lower value; for max response: % is set by controls: 0 for no effect and ±100 for the full control effect
Summary of the method: (§1)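 Cells exposed to compounds for 48 or 72 hr at 37 degrees Celsius. Viability read as ATP-coupled luminescence with CellTiter-Glo after 10 min at room temperature.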

NIH3T3 [1] = experiment: as above; conditions: Five cell lines viability, CellTiter-Glo ATP luminescence, 48-72 h; max response: stronger effect = lower value
Summary of the method: as §1

HEK293T = experiment: qHTS assay to identify novel small-molecules to repurpose for Merkel cell carcinoma treatment (AID 1296009); conditions: MCC and control cell lines, CellTiter-Glo viability, 72 h; at 44.8 µM (top of the series) unless noted
Summary of the method: (§2)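 Cells were treated for 72 hr at 37 degree celsius with compounds in 8- or 11-point dose response. Viability was read by CellTiter-Glo luminescence, normalized to no-cell (cytotoxicity) and DMSO controls.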

NIH3T3 [2] = experiment: as above; conditions: MCC and control cell lines, CellTiter-Glo viability, 72 h; at 44.8 µM (top of the series) unless noted
Summary of the method: as §2

Measured: max response
Note: nearly all actives have a fitted effect of over 60% in size.

CC1CC2OC3(OC2C(C)(C)O)C1C1(C)CCC24CC25CCC(O[C@@H]2OC[C@@H](O)[C@H](O)[C@H]2O)C(C)(C)C5CC=C4C1(C)C3O (some centres undefined)
inactive: KB-3-1 5.34% | NIH3T3 [1] 0.0478% | HEK293T inactive [at 17.4 µM]

CC(C)/C=C1\NC(=O)C(C(C)C)n2c1nc1c(c2=O)C=CC=CO1 (centres undefined)
inactive: KB-3-1 4.42% | NIH3T3 [1] | NIH3T3 [2]

CC(=O)N[C@@H](C(=O)O[C@H]1CCC(C)(C)[C@@H]2CCC3=C(COC3=O)[C@@]12C)C(C)C
inactive: KB-3-1 -11.9% | NIH3T3 [1] | NIH3T3 [2]

CC1(C)CC[C@]2(C(=O)O[C@@H]3O[C@H](CO)[C@@H](O)[C@H](O)[C@H]3O)CC[C@]3(C)C(=CCC4[C@@]5(C)CC[C@H](O[C@@H]6O[C@H](C(=O)O)[C@@H](O)[C@H](O[C@@H]7O[C@H](CO)[C@H](O)[C@H](O)[C@H]7O)[C@H]6O)C(C)(C)C5CC[C@]43C)C2C1 (some centres undefined)
inactive: KB-3-1 3.29% | NIH3T3 [1] | NIH3T3 [2] inactive [at 9.27 µM]

COC(=O)C12CCC(C)C(C)C1C1=CCC3C4(C)CCC(OC(C)=O)C(C)(C)C4CCC3(C)C1(C)CC2 (centres undefined)
inactive: KB-3-1 5.8% | NIH3T3 [1] | NIH3T3 [2] inactive [at 17.4 µM]

C=C(C)C1CCC2(C(=O)O[C@@H]3O[C@H](CO[C@@H]4O[C@H](CO)[C@@H](O)[C@H](O)[C@H]4O)[C@@H](O)[C@H](O[C@@H]4O[C@@H](C)[C@H](O)[C@@H](O)[C@H]4O)[C@H]3O)CCC3(C(=O)O)C(CCC4C5(C)CCC(O)C(C)(C)C5CCC43C)C12 (some centres undefined)
inactive: KB-3-1 | NIH3T3 [1] | HEK293T inactive [at 9.27 µM] | NIH3T3 [2] inactive [at 9.27 µM]
